# Screen size: about 5,400 compounds; about 190 (3.5%) showed an effect of 50% or more. The full list was thinned out, with strong results kept by preference. Starred links: 1 amine or outer side, 2 acyl side, 3 side chain; linkers in the order of their positions; H or OH if unused. Positions of bridges follow the written chain, without caps; N, C: chain ends. Non-standard residues stand in square brackets, D forms with d. Residues, ends and D or L forms follow the SMILES beside them. *: point of attachment. X5 = NC1=N[C@@H](O)C[C@H]([C@H](N[*:1])C(=O)[*:2])N1; ΔAla(Z-3-ureido) = NC(=O)N/C=C(\N)C(=O)O; β3hOrn = NCCC[C@H](N)CC(=O)*; Dap = NC[C@H](N)C(=O)O
# Tested on: Vero-E6
# Test: primary screen, phospholipidosis by LipidTOX staining; higher = more effect of the substance
# Settings: 10 µM
# Summary of the method: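 Drug-induced phospholipidosis detected with HCS LipidTOX Red reagent in Vero-E6 cells. Compounds tested at 10 μM, with amiodarone (10 μM) as positive control and DMSO (0.1 v/v %) as vehicle.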
row,SMILES,result_ITMP [%]
1,CN1CCN(Cc2ccc(Nc3ncc(Cl)c(Nc4ccccc4S(=O)(=O)N(C)C)n3)cc2)CC1,1.65
2,CC(C)C[C@H](NC(=O)CNC(=O)[C@H](Cc1ccc(O)cc1)NC(=O)[C@H](CO)NC(=O)[C@H](Cc1c[nH]c2ccccc12)NC(=O)[C@H](Cc1c[nH]cn1)NC(=O)[C@@H]1CCC(=O)N1)C(=O)N[C@@H](CCCNC(=N)N)C(=O)N1CCC[C@H]1C(=O)NCC(N)=O,1.23
3,COC(=O)C1=C(C)NC(C)=C(C(=O)OCCN2CCN(C(c3ccccc3)c3ccccc3)CC2)C1c1cccc([N+](=O)[O-])c1 (stereo not drawn),11.6
4,COc1cc(N2CCC(N(C)C)CC2)ccc1Nc1ncc(Cl)c(Nc2ccccc2P(C)(C)=O)n1,51.8
5,CC[C@H](/C=C/[C@@H](C)[C@H]1CC[C@H]2[C@@H]3CC=C4C[C@@H](O)CC[C@]4(C)[C@H]3CC[C@]12C)C(C)C,-2.7
6,CCCCCC(O)CCCC(=O)[O-] (stereo not drawn),-2.69
7,CN1CCC(CNc2ccc3ncc(-c4cccc(OC(F)(F)F)c4)n3n2)CC1,62.4
8,O[C@@H]1CCCC[C@H]1N1CCC(c2ccccc2)CC1 (racemic),-4.38
9,CNCCC=C1c2ccccc2C=Cc2ccccc21,42.4
10,CCCN1C[C@@H](NS(=O)(=O)N(CC)CC)C[C@@H]2Cc3c(O)cccc3C[C@H]21,0.96
11,CC(=O)O[C@H]1CC[C@@]2(C)C(=CC(=O)[C@@H]3[C@@H]2CC[C@]2(C)C(=O)CC[C@@H]32)C1,-7.66
12,COc1cc(C(=O)NCc2ccc(OCCN(C)C)cc2)cc(OC)c1OC,-1.29
13,O=S(=O)([O-])c1cc(I)c(O)c2ncccc12,-9.09
14,C[CH2][Hg][S]c1ccccc1C(=O)[O-],6.82
15,CC(C)Oc1ccc(-c2nc(-c3cccc4c3CCC4NCCC(=O)O)no2)cc1C#N (stereo not drawn),-0.21
16,C=C[C@]1(C)C[C@@H](OC(=O)CS[C@@H]2C[C@H]3CC[C@@H](C2)N3C)[C@]2(C)[C@H](C)CC[C@]3(CCC(=O)[C@H]32)[C@@H](C)[C@@H]1O,12.9
17,CCNC(=O)CCC(N)C(=O)O (stereo in doubt),-4.2
18,CCN[C@@H](C)Cc1cccc(C(F)(F)F)c1,3.76
19,COc1ccc2[nH]cc(C3=CCNCC3)c2c1,-0.41
20,CCN(CC)CCOc1ccccc1C(=O)CCc1ccccc1,30.6
21,Nc1c(CC(=O)[O-])cccc1C(=O)c1ccc(Br)cc1,0.95
22,OCCN1CCN(CCCN2c3ccccc3C=Cc3ccccc32)CC1,50.3

row,SMILES,result_ITMP [%]
1,COc1cc(N)c(Cl)cc1C(=O)OCCN1CCCCC1,-1.25
2,O=C1NC(c2ccccc2)(c2ccccc2)C(=O)N1COP(=O)([O-])[O-],-0.37
3,OCCNC1CCCc2c1[nH]c1ccc(-c3ccccc3)cc21 (stereo not drawn),89.4
4,c1ccc2c(Cc3c[nH]c4ccccc34)c[nH]c2c1,-4.8
5,CN1CCN(C(=O)CN[C@@H]2C[C@H]2c2ccc(OCc3ccccc3)cc2)CC1,87.7
6,Cc1cccc(C)c1-n1c(=O)c2cnc(Nc3ccc(N4CCN(C)CC4)cc3)nc2n2c3ccccc3nc12,81.7
7,CN(C)CCCO[C@@H]1[C@H]2OC(C)(C)O[C@H]2O[C@@H]1[C@H](O)CO,-8.5
8,Cn1ncnc1COc1nn2c(-c3cc(F)ccc3F)nnc2cc1C(C)(C)C,-6.83
9,CCOc1ccc(-c2nc(-c3cccc4c3CCC4NCCO)no2)cc1OCC (stereo not drawn),108
10,CN[C@H]1CC[C@@H](c2ccc(Cl)c(Cl)c2)c2ccccc21,56.1
11,NC(=O)OCCCc1ccccc1,-6.09
12,Cn1cnc([N+](=O)[O-])c1Sc1[nH]cnc2ncnc1-2,-1.78
13,CSc1ccccc1Nc1nc(N2CCNCC2)nc2c(NCC3CC3)ncnc12,79.3
14,C=CCn1c(=O)c2cnc(Nc3ccc(N4CCN(C)CC4)cc3)nc2n1-c1cccc(C(C)(C)O)n1,32.4
15,CCOc1cc2ncc(C#N)c(Nc3ccc(OCc4ccccn4)c(Cl)c3)c2cc1NC(=O)/C=C/CN(C)C,0.53
16,CC(O)COC[C@H]1OC2O[C@H]3[C@H](O)[C@@H](O)C(O[C@H]4[C@H](O)[C@@H](O)C(O[C@H]5[C@H](O)[C@@H](O)C(O[C@H]6[C@H](O)[C@@H](O)C(O[C@H]7[C@H](O)[C@@H](O)C(O[C@H]8[C@H](O)[C@@H](O)C(O[C@H]1[C@H](O)[C@H]2O)O[C@@H]8COCC(C)O)O[C@@H]7COCC(C)O)O[C@@H]6COCC(C)O)O[C@@H]5COCC(C)O)O[C@@H]4COCC(C)O)O[C@@H]3COCC(C)O (stereo partly drawn),-3.69
17,CNC(=O)c1ccccc1Nc1nc(Nc2ccc3c(c2OC)CCC[C@H](N2CCN(CCO)CC2)C3)ncc1Cl,139
18,CN(C)CCCN1c2ccccc2Sc2ccccc21,37.7
19,CC(=O)N[C@H]1[C@H]([C@H](O)[C@H](O)CO)OC(C(=O)O)=C[C@@H]1NC(=N)N,-15.8
20,Cn1cnc2nc(O)nc(O)c21,0.82
21,C[C@@H]1CC[C@H]2C(C)(C)[C@H]3C[C@@]12CC[C@@]3(C)O,4.78
22,COc1cc(CCc2cc(NC(=O)c3ccc(N4C[C@@H](C)N[C@@H](C)C4)cc3)n[nH]2)cc(OC)c1,30.8

row,SMILES,result_ITMP [%]
1,CN1CCC(=C2c3ccccc3CCc3sccc32)CC1,42.6
2,NC(Cc1c[nH]c2ccc(O)cc12)C(=O)O (stereo not drawn),-1.81
3,O=C(CCn1cnc2c(O)ncnc21)Nc1ccc(C(=O)O)cc1,-5.54
4,COC1C(OC(=O)NC(=O)CCl)CCC2(CO2)C1C1(C)OC1CC=C(C)C (stereo not drawn),11.3
5,COc1cc2ncn(-c3cc(OCc4ccccc4C(F)(F)F)c(C(N)=O)s3)c2cc1OC,-2.1
6,CCCC(=O)Nc1ncnc2c1ncn2C1O[C@@H]2COP(=O)([O-])O[C@H]2[C@H]1OC(=O)CCC (stereo partly drawn),-5.79
7,O=C(Nc1ccc(CN2CCOCC2)cc1)c1ccc(-c2cccc(Cl)c2)o1,56.3
8,O=c1ccn([C@@H]2O[C@H](COP(=O)([O-])OP(=O)([O-])OP(=O)([O-])O)C(O)C2O)c(=O)[nH]1 (stereo partly drawn),0.02
9,NS(=O)(=O)NCCNc1nonc1/C(=N\c1ccc(F)c(Br)c1)NO,-3.83
10,CN1CCN(c2ccc(OC(F)(F)F)c(Nc3ncc4c(n3)-c3c(c(C(N)=O)nn3CCO)CC4)c2)CC1,-0.49
11,Cc1cc(C)cc(NC(=O)Cc2ccc(OC(C)(C)C(=O)[O-])cc2)c1,9.78
12,CC(COc1ccccc1)N(CCCl)Cc1ccccc1 (stereo not drawn),0.48
13,CNCCCN1c2ccccc2CCc2ccccc21,36.6
14,CCn1c2ccccc2c2cc(CNCc3ccccc3OC)ccc21,56.5
15,OCCN1CCN(CCCN2c3ccccc3Sc3ccc(Cl)cc32)CC1,84.7
16,CCCCN(CCCC)CC(O)c1cc(Cl)cc2c1-c1ccc(Cl)cc1/C2=C/c1ccc(Cl)cc1 (stereo not drawn),-0.63
17,COCc1nc2c(=O)n(C)c(=O)n(CC(C)C)c2[nH]1,-0.95
18,C/C=C1/[C@H]2C=C(C)C[C@]1(N)c1ccc(=O)[nH]c1C2,-2.16
19,CC(C)[C@@H]1C(=O)N(S(C)(=O)=O)[C@@H]2CCN(C(=O)/C=C/CN3CCCCC3)[C@H]21,0.42
20,CC(CC(C(N)=O)(c1ccccc1)c1ccccc1)N(C)C (stereo not drawn),-2.3
21,Cc1cccc(C)c1NC(=O)CN1CCN(CCCC(c2ccc(F)cc2)c2ccc(F)cc2)CC1,52.6
22,C[N+](C)(C)CCOP(=O)([O-])OP(=O)([O-])OC[C@H]1O[C@@H](n2ccc(N)nc2=O)[C@H](O)[C@@H]1O,10.2

row,SMILES,result_ITMP [%]
1,NCCC[C@H](N)CC(=O)N[C@H]1CNC(=O)[C@H]([C@H]2C[C@H](O)N=C(N)N2)NC(=O)/C(=C/NC(N)=O)NC(=O)[C@H](CO)NC(=O)[C@H](CO)NC1=O (β3hOrn-[Dap]SS[ΔAla(Z-3-ureido)][X5]; lactam 1-C),-3.72
2,CCCCCCCC(=O)N[C@H](CN1CCCC1)[C@H](O)c1ccc2c(c1)OCCO2,51.9
3,O=C(N[C@H](Cc1ccccc1)C(=O)O)c1sc2cc(F)ccc2c1Cl,-1.39
4,CC1(S(=O)(=O)[O-])CC(=O)c2ccccc2C1=O (stereo not drawn),-0.84
5,CCCC(CCC)C(=O)NCc1ccc2c(cnn2-c2ccccc2OC)c1,0.82
6,O=C(CCCN1CCC2(CC1)C(=O)N(Cc1cccc(F)c1)CN2c1ccccc1)c1ccc(F)cc1,89
7,CC1(C)S[C@@H]2[C@H](NC(=O)[C@H](NC(=O)N3CCN(S(C)(=O)=O)C3=O)c3ccccc3)C(=O)N2[C@H]1C(=O)[O-],-2.91
8,CC(=O)NNC(=O)N1Cc2ccccc2Oc2ccc(Cl)cc21,-0.36
9,O=C(Nc1ccc2c(O)cc(S(=O)(=O)[O-])cc2c1)Nc1ccc2c(O)cc(S(=O)(=O)[O-])cc2c1,-7.47
10,COc1cc(CN(CCN)C(=O)c2cccs2)ccc1OCc1ccccc1,85.4
11,CC(N)Cc1cccc(O)c1 (stereo not drawn),-6.46
12,Clc1ccc2c(N3CCN(CCCN4CCN(c5ccnc6cc(Cl)ccc56)CC4)CC3)ccnc2c1,6.97
13,O=C(CCCN1CCC(O)(c2ccc(Cl)cc2)CC1)c1ccc(F)cc1,3.22
14,C[C@@H](O[C@H]1OCCN(Cc2nn[nH]c2CN(C)C)[C@H]1c1ccc(F)cc1)c1cc(C(F)(F)F)cc(C(F)(F)F)c1,71.2
15,Cn1cc(C(=O)C(=O)N[C@H]2CN3CCC2CC3)c2ccccc21,4.71
16,O=C(c1ccc(OCCN2CCCCC2)cc1)c1c(-c2ccc(O)cc2)sc2cc(O)ccc12,74.6
17,Nc1ncnc2c1c(-c1cccc(OCc3ccccc3)c1)cn2[C@H]1C[C@@H](CN2CCC2)C1,69.4
18,C=CCn1c(=O)n([C@@H]2O[C@H](CO)[C@@H](O)[C@H]2O)c2nc(N)nc(O)c21,-1.06
19,N/C(=N\Cc1ccccc1)NC(=O)c1nc(Cl)c(N)nc1N,17.2
20,CCCCN1CCC(CCC(=O)c2cc(Cl)c(N)cc2OC)CC1,5.01
21,NC(N)=N/C(N)=N/CCc1ccccc1,-1.11
